# Screening results (PubChem BioAssay)
# SMARCA2 activ – activators of SMARCA2 function. 370,000 compounds, 1% hits. activation, % at 9.1 µM. MG213 cells, MMTV-luciferase reporter, dexamethasone, overnight; in the data active = activation above about 7.8%;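 also: 0% = vehicle wells and 100% = reference activator wells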
# beta cell repl – MIN6 beta-cell proliferation induction | MIN6 cells proliferation, ATPlite luminescence, 48 h; cells starved in 0.2% serum; 100% = growth in 10% serum | proliferation, % at 10 µM | 330,000 compounds, 0.29% hits | AID 2380;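 active = compounds whose signal lies at least 3.5 SD above the mean of all wells on their plate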;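 also: 0% = DMSO-treated cells in low-serum medium and 100% = 10% serum control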
# M18AAP inhibitor – blocks P. falciparum M18 aspartyl aminopeptidase | 290,000 compounds, 1.2% hits | recombinant PfM18AAP, H-Glu-NHMec fluorogenic cleavage | inhibition, % at 7.35 µM;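 active = inhibition above the campaign mean inhibition over all tested compounds plus 3 SD, cut at about 28% in these data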;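 also: 0% = plate median of test compound wells and 100% = 2 mM ZnCl2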
# ALR inh – blocks human ALR sulfhydryl oxidase activity | P55789 | purified ALR, DTT oxidation, H2O2 HRP-luminol luminescence | inhibition, % (test concentration not listed) | 290,000 compounds, 3.8% hits;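 active = mean replicate inhibition above about 79%, with every replicate also reaching it, limit read from the data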
# Exocytosis inh – lytic granule exocytosis inhibition. TALL-104 LAMP-1 surface exposure, flow cytometry; cells stimulated with thapsigargin and PMA. inhibition, % at 10 µM. 360,000 compounds, 0.66% hits;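 active = inhibition above about 55%, limit read from the data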
# GASC-1 inh – blocks human GASC-1 demethylase activity; GST-JMJD2C(1-420) H3K9me3 demethylation, DELFIA europium; 330,000 compounds, 0.069% hits; AID 2099; inhibition, % at 2.35 µM;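 active = more than half of a compound's replicate wells show inhibition beyond 50%, single wells judged on their own value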;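 also: signal counts dimethyl H3K9 product captured on neutravidin plate; 0% = median of DMSO wells and 100% = 0.3 times that DMSO median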
# Target sequence (Q9H3R0 1-420 limits assumed): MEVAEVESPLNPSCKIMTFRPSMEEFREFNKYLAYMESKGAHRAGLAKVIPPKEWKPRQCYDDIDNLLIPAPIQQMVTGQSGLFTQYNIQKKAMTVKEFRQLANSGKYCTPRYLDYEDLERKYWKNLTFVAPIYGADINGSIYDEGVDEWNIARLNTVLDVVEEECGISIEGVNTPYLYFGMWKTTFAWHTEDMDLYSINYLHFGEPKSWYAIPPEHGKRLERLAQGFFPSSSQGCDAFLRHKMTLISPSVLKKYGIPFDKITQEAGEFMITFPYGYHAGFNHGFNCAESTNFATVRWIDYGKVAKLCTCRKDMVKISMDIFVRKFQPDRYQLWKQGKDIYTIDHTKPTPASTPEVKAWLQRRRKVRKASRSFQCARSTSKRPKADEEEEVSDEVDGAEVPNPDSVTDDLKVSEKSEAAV
# * hit, by the source's call; ? = inconclusive; . = no result given; ! = not confirmed by another sample. Compounds with a hit are over-represented: about 5.4% of the library has one in this group of screens.
SMILES,SMARCA2 activ,beta cell repl,M18AAP inhibitor,ALR inh,Exocytosis inh,GASC-1 inh
O=C(CS(=O)(=O)c1cn(Cc2ccc(Cl)cc2)c2ccccc12)N1CCCC1,-2,4,1,-16,0,0
Cc1ccc(S(=O)(=O)N2C[C@H]3N(C(=O)OC(C)C)N(C(=O)OC(C)C)C[C@H](OC(=O)NCC4CCCCC4)[C@@]3(O)C2)cc1,.,.,.,.,2,.
O=c1cc(CO)oc(C(Nc2ccccn2)c2cccc(F)c2)c1O (configuration not stated),-3,0,0,98*,2,-13
O=C(CN1CCC(NC(=O)Nc2ccc(Cl)cc2)CC1)Nc1ccc2c(c1)OCCO2,-7,.,.,.,.,.
CCc1cn(S(=O)(=O)c2ccccc2OC)nc1N,.,-2,-11,-3,0,-7
CCOC(=O)c1c(N)sc(C(=O)N(CC)CC)c1C,1,-3,1,96*,2,-1
CCOC1=C/C(=C/c2c(N)n3oc(C)cc3nc2=O)C=CC1=O,.,-2,5,91*,.,14
O=C(/C=C/c1ccc[nH]1)c1ccc(F)cc1,3,-4,-24,52,0,-1
Nc1cccc(-c2cn3cccnc3n2)c1,0,-4,-4,99*,-4,9
CN1CCCN(C(=O)C2CCN(c3ncnc4c3sc3cccc(F)c34)CC2)CC1,1,.,.,.,.,.
COc1ccc(C(=O)OCC(=O)Nc2ncc([N+](=O)[O-])s2)cc1OC,2,-5,.,48,1,-13
COc1cccc(C2C(C(=O)Nc3ccccc3)=C(C)N=c3s/c(=C/c4ccc(OCC(=O)O)cc4)c(=O)n32)c1 (configuration not stated),0,1,7,97*,-5,2
C=C1CC(C(=O)N/N=C/c2ccc(O)cc2)C1,0,0,-8,100*,2,-4
Cc1ccc(N/N=C2\CCS(=O)(=O)c3sccc32)cc1,0,-3,5,99*,-1,6
N#C/C(=N\O)c1nc(-c2ccccc2)cs1,-2,1,6,89*!,-4,-7
CCCn1c(SCC(=O)Nc2ccc(Cl)cc2F)nc(O)cc1=O,-1,-2,.,99*,1,0
Cc1ccc(OCC(=O)NCCN2CCOCC2)cc1C,-5,-3,0,87*,1,3
COc1cccc(NC(=O)CSc2nc3c(c(=O)n2C)SC(C)C3)c1 (configuration not stated),-2,-3,4,99*,0,3
Cc1n[nH]c(=O)nc1N1CCN(c2ccccc2)CC1,-1,3,2,?,-3,1
COc1ccc(S[C@]2(C(=O)N3CCN(c4ncccn4)CC3)CC(=O)N(c3ccc(OC)cc3)[C@@H]2c2ccc(OC)cc2)cc1,-3,.,.,.,.,.
COC(=O)C1=C(C)N(Cc2cccc(C(F)(F)F)c2)C(=NCc2ccccc2C(F)(F)F)NC1c1cccc(C(F)(F)F)c1 (configuration not stated),-7,.,.,.,.,.
CC(C)(C)OC(=O)NCc1ccc(NC(=O)c2nc[nH]c2C(=O)NCCNC(=O)c2[nH]cnc2C(=O)Nc2ccc(CNC(=O)OC(C)(C)C)cc2)cc1,.,-5,.,-4,62*,-2
CNC(=O)N(O)C1N(/N=C/c2ccc(N(C)C)cc2)C(=S)SC1(C)C (configuration not stated),-1,4,13,99*,5,-11
N#CC1=C(N)OC2=C(C(=O)CCC2)C1c1ccccc1 (configuration not stated),-2,-2,2,12,-4,2
O=C(Oc1ccc(/C=N/O)cc1)c1ccccc1,0,-2,-9,89*,3,-9
SMILES,SMARCA2 activ,beta cell repl,M18AAP inhibitor,ALR inh,Exocytosis inh,GASC-1 inh
c1ccc2c(C3=NNC(=NC4CC4)SC3)c[nH]c2c1,4,-2,32*,99*,0,-10
C[C@@H]1ON(C)[C@H]2C[C@H]3c4cc(N5CCCCC5)ccc4CCN3C[C@@H]12,0,.,.,.,.,.
CC(NC(=O)c1ccco1)C(c1cccs1)N1CCN(c2ccccc2)CC1 (configuration not stated),0,-2,-1,98*,0,19
CCOC(=O)N1CCN(C(=O)C[C@H]2C[C@@]3(C(=O)OC)C(=C[C@H](C4CCCC4)O[C@@H]3C)N(CCc3ccc(OC)c(OC)c3)C2=O)CC1,-5,.,.,.,.,.
Cc1ccc(NC(=O)CN(C)Cc2cccs2)cc1Cl,-1,0,3,-6,4,-1
Nc1cc(=O)[nH]c(SCC(=O)Nc2ccc(F)c(Cl)c2)n1,-3,4,-2,32,-1,-11
COc1ccc(-c2[nH]ncc2-c2ccc3c(c2)OCCO3)c(O)c1,-1,2,10,92*,-13,-20
CN(C)[C@@H]1CCN(c2ccc3c(c2)O[C@H]2CCN(C2)S3(=O)=O)C1,4,.,.,.,.,.
O=C(NNc1nc(-c2ccccc2)cs1)c1ccccc1,-2,-5,10,47,-2,4
COCC(=O)Nc1ccc(C)c(Cl)c1,-1,-1,-4,.,-1,3
CC(=O)N1CCCN(C(=O)C2CCN(c3ncnc4c3sc3cccc(F)c34)CC2)CC1,-2,.,.,.,.,.
CC(C)c1cc(C(N)=O)c(NC(=O)C2CCC2)s1,-4,0,-6,97*,0,-8
Cc1ccc(NC(=O)OCCN2CCN(Cc3ccccc3)CCC2=O)cc1,-1,-2,-2,92*,-2,-18
COc1ccc(-c2nc(CN3CCC(C(=O)N4CCOCC4)CC3)c(C)o2)cc1OC,-4,0,1,-1,-5,1
Cc1nnc(SCC(=O)Nc2ccc(Br)cn2)[nH]c1=O,-1,-4,-1,99*,2,-10
O=C(CCc1ccccc1-c1ccccc1CCNC(=O)c1c(F)cccc1F)NCc1ccccc1,-1,.,.,.,.,.
O=C(NCC1CCN(C(=O)C(=O)c2cc3ccccc3o2)CC1)c1ccncc1,-2,.,.,.,.,.
CCC(c1nc2ccccc2[nH]1)n1c(-c2ccc3cc[nH]c3c2)nc2ccccc21 (configuration not stated),-1,.,.,.,.,.
CCOC(=O)[C@@]12CCCC3=C1N(CCC3)C(=O)[C@H]2CC(=O)NCc1cccc2ccccc12,-2,.,.,.,.,.
O=C(COc1ccc(Br)cc1Br)NC(=S)N1CCCc2ccccc21,.,0,-4,93*,-2,6
Cc1c(-c2ccccc2)oc2c(C(=O)N3CCN(c4ccc([N+](=O)[O-])cc4)CC3)cccc2c1=O,2,-1,1,-7,90*,-11
Cc1ccn(CC(=O)N2CCCC(N3CCN(c4ccccc4F)CC3)C2)n1 (configuration not stated),-1,-2,5,.,-1,-7
COc1ccc(Cl)cc1Nc1nc(-c2sc(NC(=O)c3ccccc3)nc2C)cs1,.,-9,9,44,.,4
